High-throughput results from PubChem BioAssay.
Sampled rows, rich in hits. Any-hit rate of the full collection: about 3.3%.
AmpC inh detg – qHTS Inhibitors of AmpC Beta-Lactamase (assay with detergent). P00811. AmpC hydrolysis of nitrocefin, absorbance 480 nm, 0.01% Triton. Potency, µM (doses to about 114 µM), hits mostly inhibitors. actives 0.041% (n = 370,000). AID 485294, 2010; also: nearly all actives have a fitted effect of over 25% in size
Target sequence (P00811 whole entry, looked up): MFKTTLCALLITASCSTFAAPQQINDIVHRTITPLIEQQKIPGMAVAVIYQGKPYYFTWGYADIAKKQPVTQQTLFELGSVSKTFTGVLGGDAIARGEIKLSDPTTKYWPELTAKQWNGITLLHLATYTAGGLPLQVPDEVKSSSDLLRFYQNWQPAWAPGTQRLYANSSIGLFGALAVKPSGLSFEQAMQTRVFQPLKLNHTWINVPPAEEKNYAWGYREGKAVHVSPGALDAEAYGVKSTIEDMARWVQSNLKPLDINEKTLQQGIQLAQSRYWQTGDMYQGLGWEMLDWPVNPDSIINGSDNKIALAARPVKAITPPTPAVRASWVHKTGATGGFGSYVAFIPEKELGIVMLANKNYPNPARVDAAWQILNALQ
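AmpC (5.3 nM in the dispensed reagent) in 20 mM phosphate pH 7.0 with 0.01% (detergent screen) or 0.0001% Triton X-100 was preincubated with compounds for 15 min at room temperature. Nitrocefin was then added from an 800 uM solution, and hydrolysis was followed at 480 nm.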
AmpC no deterg – qHTS Inhibitors of AmpC Beta-Lactamase (assay without detergent); Potency, µM (top dose mostly 57.1 µM), usual class: inhibitors; AID 485341, 2010; actives 0.52% (n = 330,000); P00811; AmpC nitrocefin hydrolysis, absorbance 480 nm, 0.0001% Triton; also: nearly all actives have a fitted effect of over 20% in size
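20 mM phosphate pH 7.0 + 0.01% (detergent screen) or 0.0001% Triton X-100; 5.3 nM AmpC reagent; cpd preinc 15 min RT; nitrocefin (800 uM stock) to start; A480 q20 s × 4 min; Activity was normalised to no-enzyme and no-compound control wells.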
Sm TGR inh – qHTS Assay for the Inhibitors of Schistosoma Mansoni Peroxiredoxins. Schistosoma mansoni thioredoxin glutathione reductase (TGR), Q962Y6. purified TGR, DTNB reduction, TNB absorbance 405 nm. actives 3% (n = 360,000). Potency, µM (highest dose often 114 µM), usual class: inhibitors; also: nearly all actives have a fitted effect of over 60% in size
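TGR 20 nM + NADPH 100 uM (dispensed conc.), cpd preinc 15 min RT; start with NADPH (500 uM addition) then DTNB (15 mM addition). Kinetic TNB absorbance, 405 nm filter. Four-parameter Hill fit across titration.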
Hits are given with their value; - = inactive; ? = inconclusive; . = not tested or not shown; [ ] = remark or other dose. Calls follow the shape of the dose curve; as a rule, active = well fitted curve in the direction sought with a large enough effect; inconclusive = small, poorly fitted or top-dose-only effect, or another doubt; inactive = no such curve, though single readings can be large; an effect the other way counts as inactive or inconclusive.

SMILES | AmpC inh detg | AmpC no deterg | Sm TGR inh
CS(=O)(=O)NCC(c1ccco1)N1CCN(c2ccc(F)cc2)CC1 (configuration not stated) | - | - | -
CC(=O)c1ccc2noc(-c3ccc(F)cc3)c2c1 | - | - | ?
COc1ccc(CCNC(=O)CS(=O)Cc2nc(-c3cccs3)oc2C)cc1OC (configuration not stated) | - | - | 22.4µM
N=C1S/C(=C\c2ccco2)C(=O)N1c1nccs1 | - | - | 22µM
Cc1ccc(S(=O)(=O)N(C)C)cc1NC(=O)c1c(-c2c(F)cccc2Cl)noc1C | - | - | -
O=C1N/C(=C/c2ccc(N3CCOCC3)cc2)C(=O)N1Cc1ccc(F)cc1 | - | - | -
Cc1ccc(N2C(=O)C(Cl)=C(N3CCN(C)CC3)C2=O)c(C)c1 | - | - | ?
CC(C)[C@H](NC(=O)CCCn1nnc2ccccc2c1=O)C(=O)O | - | - | 40µM
Cc1ccc(-c2nc(CS(=O)(=O)CC(=O)N3CCN(c4ccccc4)CC3)c(C)o2)cc1 | - | . | -
CCOC(=O)c1c(C)[nH]c(C)c1C(=O)COC(=O)/C=C/c1ccco1 | - | - | 32µM
Cc1cc(N2CCN(C)CC2)nc2ccc(NC(=S)NCCCN3CCN(C)CC3)cc12 | - | - | -
Cc1ccc2nc3c(nc2c1C)CCCC3 | - | - | -
CCOc1ccccc1NC(=O)Cn1c(=O)n(CCC(=O)NCc2ccc3c(c2)OCO3)c(=O)c2ccccc21 | - | . | -
Cn1c(O)c(/C=N/NC(=O)c2ccncc2)c(=O)[nH]c1=S | - | - | -
CCOC(=O)c1c(S(=O)(=O)N2CCC(C(=O)NCc3ccccc3Cl)CC2)c(C)n(C)c1C | - | . | -
Nc1c(C(=O)Nc2ccccc2)sc2nc(-c3ccco3)ccc12 | - | - | 1µM
Cc1cccc2cc(CN(CCCN3CCOCC3)Cc3nnnn3C(C)(C)C)c(=O)[nH]c12 | ? | - | ?
CCOC(=O)CSc1nnc(NC(=O)CN2CCCCC2)s1 | - | - | -
O=C(O)Cc1sc(Nc2ccc(Cl)cc2)nc1-c1cccs1 | - | -[11.4 µM] | -
Cc1cc2c(ccc3[nH]onc32)n1 | ? | - | 32µM
Cc1ccc(S(=O)(=O)Cc2ccc(C(=O)NCCCN3CCCC3=O)o2)cc1 | - | - | 20µM
O=C(NCc1ccccc1)c1ccc2nc(-c3ccco3)c(-c3ccco3)nc2c1 | - | - | 1.4µM
COc1ccc(C2COC(=O)C2=N)c(NC(=O)c2ccc(Cl)cc2)c1 (configuration not stated) | - | - | -
COC(=O)CCCC1=CC2=C(c3ccccc3)C(=O)C(C)(OC(=O)C3CCCC3)C(=O)C2=CN1CCN1CCOCC1 (configuration not stated) | - | - | 35µM
O=C(Nc1ccc2c(c1)nc1n2CCSC1)c1ccco1 | - | - | 14µM
SMILES | AmpC inh detg | AmpC no deterg | Sm TGR inh
CC1=CC(C#N)(C#N)C(C#N)(C#N)C(c2ccccc2)N1 (configuration not stated) | ? | - | 22µM
COc1ccc(CC(=O)n2[nH]c(=O)c3ccccc3c2=O)cc1OC | - | - | -
COc1cccc(CN2CCN(C3CCN(c4ccccc4C)CC3)CC2CCO)c1 (configuration not stated) | - | - | ?
CCOc1cc(CNCCSc2nnnn2C)ccc1OCc1ccc(Cl)cc1Cl | - | . | -
COC(=O)CCCC1=CC2=C(c3ccccc3)C(=O)C(C)(OC(=O)C3CCCC3)C(=O)C2=CN1C(CO)CO (configuration not stated) | - | - | 40µM
CCC1Sc2ccc(S(=O)(=O)CCC(=O)Nc3cccc(Br)c3)cc2NC1=O (configuration not stated) | - | - | -
CCOC(=O)C1CCN(c2nc3c(S(=O)(=O)c4ccc(C)c(C)c4)nnn3c3ccc(Cl)cc23)CC1 | - | . | -
Cc1ccc(-n2ncc(C(=O)NCc3ccccn3)c2C2CCN(C(=O)OC(C)(C)C)CC2)cc1C | - | . | -
COc1ccc(-n2c3c(cc(C(=O)Nc4cccc(C)n4)c2=O)C(=O)CC(C)(C)C3)cc1 | - | - | .
CCOc1cc(C2CC(=O)Nc3c2c(=O)nc(SCc2cccc(Cl)c2)n3C)ccc1O (configuration not stated) | - | . | -
COc1ccc(C2/C=C\CNCC(=O)N2Cc2ccc(F)cc2)cc1 (configuration not stated) | - | - | 40µM
COc1cccc(CNC(=O)c2ccc(C3SCCS3)cc2)c1 | - | - | -
O=[N+]([O-])C(=C1Nc2ccccc2N1)C(Cl)=C(Cl)Cl | - | - | 3.2µM
COC(=O)CCCC1=CC2=C(c3ccccc3)C(=O)C(C)(OC(=O)C3CCCC3)C(=O)C2=CN1CCc1c[nH]c2ccccc12 (configuration not stated) | - | - | 8.9µM
O=C(O)c1ccccc1Sc1ncnc2sc3c(c12)CCC3 | - | - | -
COC(=O)c1nnn(CC(=O)NC(=O)Nc2ccccc2)c1C(=O)OC | - | - | -
CSc1oc(-c2cccs2)nc1S(=O)(=O)c1ccccc1 | - | - | -
